{"source": "PubChem BioAssay (Tox21)", "note": "“And” between values parts separate entries of the source, which are not always exact repeats. Equal values may be shown once. Inconclusive results are not listed. Entries that show only a call come without a potency. Some compounds were tested as several samples or in several runs, with calls that do not always agree. The source made the active and inactive calls. Calls follow the shape of the dose curve; as a rule, active = well fitted inhibition curve with a large enough effect in the repeat runs; inconclusive = weak or mixed curves; inactive = no such curve, though single readings can be large or run the other way. Potency is read from the fitted curve at half-maximal effect.", "data": [{"target": "Cytochrome P450 1A2 (Homo sapiens) (UniProt P05177)", "sequence (P05177 whole entry, looked up)": "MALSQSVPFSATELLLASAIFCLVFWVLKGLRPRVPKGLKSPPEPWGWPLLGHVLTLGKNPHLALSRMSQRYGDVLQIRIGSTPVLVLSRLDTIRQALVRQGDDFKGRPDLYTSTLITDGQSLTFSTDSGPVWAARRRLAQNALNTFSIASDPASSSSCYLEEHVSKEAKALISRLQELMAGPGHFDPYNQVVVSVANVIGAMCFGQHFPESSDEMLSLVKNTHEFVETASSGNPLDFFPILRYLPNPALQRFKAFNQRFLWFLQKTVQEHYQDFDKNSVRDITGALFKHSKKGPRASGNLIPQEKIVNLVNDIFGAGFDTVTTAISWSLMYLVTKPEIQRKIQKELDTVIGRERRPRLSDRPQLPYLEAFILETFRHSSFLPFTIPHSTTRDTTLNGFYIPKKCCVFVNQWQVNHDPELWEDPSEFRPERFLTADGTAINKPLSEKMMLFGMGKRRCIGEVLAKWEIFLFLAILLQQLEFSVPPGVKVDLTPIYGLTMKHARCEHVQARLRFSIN", "assay": "Cytochrome P450 Family 1 Subfamily A Member 2 (CYP1A2) small molecule antagonists: luciferase reporter qHTS assay (AID 1671199); also: nearly all actives have a fitted effect of over 50% in size", "conditions": "P450-Glo CYP1A2 enzyme, luciferin luminescence, 1 h; series mostly up to 115 µM; activity change, negative = inhibition: at the top concentration", "description": "National Center for Advancing Translational Sciences [NCATS]\nU.S. Environmental Protection Agency [EPA]\nNational Institutes of Environmental Health Sciences [NIEHS]\nNational Toxicology Program [NTP]\nU.S. Food and Drug Administration [FDA]\nCytochrome P450 (CYP) enzymes are membrane-bound hemeproteins that play a key role in metabolism of drugs and xenobiotics. Evaluation of the effect of chemicals on CYP isozymes is useful to minimize the adverse drug reactions and toxicities in drug development process. Tox21 chemicals were tested for their effect on CYP enzyme activities by using P450-Glo (TM) screening systems (Promega Corporation, Madison, WI). These systems provide a luminescent method containing proluciferin substrates and are converted to luciferin products by CYP isozymes. The luciferin products formed are detected with a luciferin detection reagent, and the amount of light produced is proportional to CYP activity. P450-Glo (TM) CYP1A2 screening system (Catalog. No. V9770) was used to detect the compounds that interfere in CYP1A2 activity. The positive control compound used for CYP1A2 assay is furafylline (Sigma-Aldrich, St. Louis, MO).\nTox21 Assay Protocol Summary:\nTwo ul of enzyme-substrate mix was dispensed into medium binding white/solid 1536-well plates (Greiner Bio-One North America Inc., Monroe, NC) using a BioRaptr Flying Reagent Dispenser (FRD, Beckman Coulter, Brea, CA). Compounds dissolved in DMSO and positive control (furafyllline) were transferred to the assay plates at 23 nl using a Pintool station (Wako, San Diego, CA). The assay plates were incubated at room temperature for 10 min. Then 2 ul of NADPH regeneration solution was added to each well of the assay plates using an FRD and incubated at room temperature for 1 h. The reaction was stopped by adding 4 ul of detection reagent using an FRD and after 20 min incubation at room temperature the luminescence signal was measured using a ViewLux plate reader (Perkin Elmer, Shelton, CT). Data were expressed as relative luminescence units.", "values": [{"smiles": "CCCC[N+]1(C)CCCC1", "Potency": "inactive"}, {"smiles": "Nc1ccccc1", "Potency": "36.3 µM (active) and inactive and 27.5 µM (active)"}, {"smiles": "C[C@]12CCC(=O)C=C1CC[C@@H]1[C@@H]2CC[C@]2(C)C(=O)CC[C@@H]12", "Potency": "inactive"}, {"smiles": "CCC[N+]1(C)CCCC1", "Potency": "inactive"}, {"smiles": "CCCCCCCCCCn1cc[n+](C)c1", "Potency": "36 µM (active) and 32.6 µM (active)"}, {"smiles": "O=C(O)CCl", "Potency": "inactive"}, {"smiles": "COCC(=O)N(c1c(C)cccc1C)C(C)C(=O)OC", "note": "(stereo not given)", "activity change, negative = inhibition": "-6.13% [at 53 µM] (inactive)"}, {"smiles": "CCCCCCCCn1cc[n+](C)c1", "Potency": "inactive"}, {"smiles": "CCCCn1cc[n+](C)c1C", "Potency": "inactive and 35.9 µM (active)"}, {"smiles": "CC(Cl)(Cl)C(=O)O", "Potency": "inactive"}, {"smiles": "CCCn1cc[n+](C)c1", "Potency": "inactive"}, {"smiles": "O=C(O)c1nc(Cl)ccc1Cl", "Potency": "inactive"}, {"smiles": "CCn1cc[n+](C)c1C", "Potency": "inactive"}, {"smiles": "O=C(O)COc1ccc(Cl)cc1Cl", "Potency": "31.6 µM (active) and inactive"}, {"smiles": "O=c1nc(O)n(Cl)c(=O)n1Cl", "Potency": "inactive"}, {"smiles": "O=C(O)C(Cl)(Cl)Cl", "Potency": "inactive and 35.6 µM (active)"}, {"smiles": "CCCC[N+]1(C)CCCCC1", "Potency": "inactive"}, {"smiles": "CCCCCCCCCCCC(=O)O", "Potency": "inactive"}, {"smiles": "CCCCCCCCCCCCCC[P+](CCCCCC)(CCCCCC)CCCCCC", "Potency": "35.7 µM (active) and 63.8 µM (active)"}, {"smiles": "CCC(=O)C(CC(C)N(C)C)(c1ccccc1)c1ccccc1", "note": "(stereo not given)", "activity change, negative = inhibition": "-7.86% (inactive)"}, {"smiles": "Oc1ccccc1-c1ccccc1", "Potency": "23 µM (active) [middle of 4 runs]"}, {"smiles": "Nc1ccc(Cl)cc1", "Potency": "63.3 µM (active) and 39.9 µM (active) and 57.4 µM (active)"}, {"smiles": "CCOP(=S)(OCC)Oc1ccc2c(C)c(Cl)c(=O)oc2c1", "Potency": "2.86 µM (active) and 4.48 µM (active) and 13.8 µM (active)"}, {"smiles": "CCCCCCCCCCCCOS(=O)(=O)O", "Potency": "inactive"}, {"smiles": "CCCCCC[n+]1ccccc1", "Potency": "inactive"}, {"smiles": "CCCC[n+]1ccccc1C", "Potency": "inactive"}, {"smiles": "Cc1cc(Cl)ccc1N", "Potency": "11.5 µM (active) and 9.8 µM (active) and 7.96 µM (active)"}, {"smiles": "CCCC[n+]1cccc(C)c1", "Potency": "inactive"}, {"smiles": "CCCC[n+]1ccc(C)cc1", "Potency": "36.1 µM (active) and 35.4 µM (active) and inactive"}, {"smiles": "COc1ccc(N)cc1", "activity change, negative = inhibition": "-18% (inactive)"}, {"smiles": "O=C(O)C(Cl)Cl", "Potency": "inactive"}, {"smiles": "CCC[N+]1(C)CCCCC1", "Potency": "inactive"}, {"smiles": "CCCC[n+]1ccccc1", "Potency": "inactive"}, {"smiles": "Nc1ccc(-c2ccc(N)c(Cl)c2)cc1Cl", "Potency": "1.79 µM (active) and 1.48 µM (active) and 1.42 µM (active)"}, {"smiles": "CN(C)[C@@H]1C(=O)C(C(N)=O)=C(O)[C@@]2(O)C(=O)C3=C(O)c4c(O)cccc4[C@@](C)(O)[C@H]3[C@H](O)[C@@H]12", "Potency": "inactive"}, {"smiles": "CNC", "Potency": "inactive"}, {"smiles": "OCCOc1ccccc1", "activity change, negative = inhibition": "-12.6% (inactive)"}, {"smiles": "CC[N+]1(C)CCCC1", "Potency": "inactive"}, {"smiles": "CC[n+]1ccccc1", "Potency": "inactive"}, {"smiles": "Nc1ccc(-c2ccc(N)cc2)cc1", "Potency": "19.8 µM (active) and 14.1 µM (active) and 25.2 µM (active)"}]}]}
